Assay results published in article PMC8384837, “Expanding the binding specificity for RNA recognition by a PUF domain”.

Key:
Experiment in all cases: yeast three-hybrid, YBZ-1, SC-Leu-His + 0.5 mM 3-AT, 4 days
Conditions in all cases: tags: N-Gal4 AD-HA kept; label: inside an RPR1-promoter hybrid RNA with tandem MS2 sites; ssRNA
PUM1 PUF domain R3-SCQ = PUM1 PUF domain R3-SCQ (Homo sapiens, UniProt Q14671 828-1176, C935S;R936C)
In short: (§1)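 The interaction score is the logarithmic change in variant frequency from input to selection. It uses log2, with a pseudocount of 1 for absent variants, and frequencies came from PCR-amplified, Illumina-sequenced repeat regions. The libraries were Pumilio-1 PUF domains randomized at the three base-contacting residues per repeat, co-expressed with matching RNA elements in strain YBZ-1 (LexA–MS2 coat fusion, HIS3 reporter). Plating lasted four days on SC-Leu (input) or SC-Leu-His + 0.5 mM 3-AT (selection).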

PUM1 PUF domain R3-SVE = PUM1 PUF domain R3-SVE (Homo sapiens, UniProt Q14671 828-1176, C935S;R936V;Q939E)
In short: as §1

PUM1 PUF domain R3-STD = PUM1 PUF domain R3-STD (Homo sapiens, UniProt Q14671 828-1176, C935S;R936T;Q939D)
In short: as §1

PUM1 PUF domain R3-CRM = PUM1 PUF domain R3-CRM (Homo sapiens, UniProt Q14671 828-1176, Q939M)
In short: as §1

PUM1 PUF domain R3-YRE = PUM1 PUF domain R3-YRE (Homo sapiens, UniProt Q14671 828-1176, C935Y;Q939E)
In short: as §1

PUM1 PUF domain R1-KRF = PUM1 PUF domain R1-KRF (Homo sapiens, UniProt Q14671 828-1176, S863K;Q867F)
In short: as §1

PUM1 PUF domain R8-RWL = PUM1 PUF domain R8-RWL (Homo sapiens, UniProt Q14671 828-1176, N1122R;Y1123W;Q1126L)
In short: as §1

PUM1 PUF domain R8-RWC = PUM1 PUF domain R8-RWC (Homo sapiens, UniProt Q14671 828-1176, N1122R;Y1123W;Q1126C)
In short: as §1

PUM1 PUF domain R8-RFR = PUM1 PUF domain R8-RFR (Homo sapiens, UniProt Q14671 828-1176, N1122R;Y1123F;Q1126R)
In short: as §1

PUM1 PUF domain R5-GKR = PUM1 PUF domain R5-GKR (Homo sapiens, UniProt Q14671 828-1176, C1007G;R1008K;Q1011R)
In short: as §1

PUM1 PUF domain R5-TRW = PUM1 PUF domain R5-TRW (Homo sapiens, UniProt Q14671 828-1176, C1007T;Q1011W)
In short: as §1

PUM1 PUF domain R7-RRL = PUM1 PUF domain R7-RRL (Homo sapiens, UniProt Q14671 828-1176, S1079R;N1080R;E1083L)
In short: as §1

PUM1 PUF domain R3-VFD = PUM1 PUF domain R3-VFD (Homo sapiens, UniProt Q14671 828-1176, C935V;R936F;Q939D)
In short: as §1

PUM1 PUF domain R1-RWD = PUM1 PUF domain R1-RWD (Homo sapiens, UniProt Q14671 828-1176, S863R;R864W;Q867D)
In short: as §1

PUM1 PUF domain R4-MPT = PUM1 PUF domain R4-MPT (Homo sapiens, UniProt Q14671 828-1176, N971M;H972P;Q975T)
In short: as §1

PUM1 PUF domain R4-GPH = PUM1 PUF domain R4-GPH (Homo sapiens, UniProt Q14671 828-1176, N971G;H972P;Q975H)
In short: as §1

PUM1 PUF domain R3-VRF = PUM1 PUF domain R3-VRF (Homo sapiens, UniProt Q14671 828-1176, C935V;Q939F)
In short: as §1

PUM1 PUF domain R4-SLY = PUM1 PUF domain R4-SLY (Homo sapiens, UniProt Q14671 828-1176, N971S;H972L;Q975Y)
In short: as §1

PUM1 PUF domain R6-NYV = target: T1, PUM1 PUF domain R6-NYV (Homo sapiens, UniProt Q14671 828-1176, Q1047V)
T1 sequence: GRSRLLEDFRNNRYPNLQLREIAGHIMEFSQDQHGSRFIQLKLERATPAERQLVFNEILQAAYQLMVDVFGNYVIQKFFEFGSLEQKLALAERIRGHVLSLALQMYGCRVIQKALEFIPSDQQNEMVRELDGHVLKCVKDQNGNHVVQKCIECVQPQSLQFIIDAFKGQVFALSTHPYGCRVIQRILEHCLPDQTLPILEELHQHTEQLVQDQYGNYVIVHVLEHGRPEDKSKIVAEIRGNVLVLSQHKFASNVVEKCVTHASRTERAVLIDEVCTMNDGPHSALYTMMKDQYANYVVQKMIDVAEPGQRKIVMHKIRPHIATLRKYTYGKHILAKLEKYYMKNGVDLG
In short: as §1

PUM1 PUF domain R3-KPV = PUM1 PUF domain R3-KPV (Homo sapiens, UniProt Q14671 828-1176, C935K;R936P;Q939V)
In short: as §1

## GGCUAGAACUAGUGGAUCCCCCGGCGCCCGGCGGCUCGAGCCCGGGUAAGUGUAAGUAGUCUGCAUGCCGCCGGGCGCCAUGCCUGCAGGUCGACUCUAGAAAACAUG
PUM1 PUF domain R3-SCQ
  binding signal: 2.27 log2 enrichment (interaction score)
PUM1 PUF domain R3-SVE
  binding signal: 4.64 log2 enrichment (interaction score)
PUM1 PUF domain R3-STD
  binding signal: 2.07 log2 enrichment (interaction score)
PUM1 PUF domain R3-CRM
  binding signal: 1.46 log2 enrichment (interaction score)
PUM1 PUF domain R3-YRE
  binding signal: 3.13 log2 enrichment (interaction score)

## GGCUAGAACUAGUGGAUCCCCCGGCGCCCGGCGGCUCGAGCCCGGGUAAGUGUAAAUCGUCUGCAUGCCGCCGGGCGCCAUGCCUGCAGGUCGACUCUAGAAAACAUG
PUM1 PUF domain R1-KRF
  binding signal: 3.25 log2 enrichment (interaction score)

## GGCUAGAACUAGUGGAUCCCCCGGCGCCCGGCGGCUCGAGCCCGGGUAAGCGUAAAUAGUCUGCAUGCCGCCGGGCGCCAUGCCUGCAGGUCGACUCUAGAAAACAUG
PUM1 PUF domain R8-RWL
  binding signal: 6.58 log2 enrichment (interaction score)
PUM1 PUF domain R8-RWC
  binding signal: 4.12 log2 enrichment (interaction score)
PUM1 PUF domain R8-RFR
  binding signal: 6.81 log2 enrichment (interaction score)

## GGCUAGAACUAGUGGAUCCCCCGGCGCCCGGCGGCUCGAGCCCGGGUAAGUGUUAAUAGUCUGCAUGCCGCCGGGCGCCAUGCCUGCAGGUCGACUCUAGAAAACAUG
PUM1 PUF domain R5-GKR
  binding signal: 2.96 log2 enrichment (interaction score)

## GGCUAGAACUAGUGGAUCCCCCGGCGCCCGGCGGCUCGAGCCCGGGUAAGUGUGAAUAGUCUGCAUGCCGCCGGGCGCCAUGCCUGCAGGUCGACUCUAGAAAACAUG
PUM1 PUF domain R5-TRW
  binding signal: 0.38 log2 enrichment (interaction score)

## GGCUAGAACUAGUGGAUCCCCCGGCGCCCGGCGGCUCGAGCCCGGGUAAGUUUAAAUAGUCUGCAUGCCGCCGGGCGCCAUGCCUGCAGGUCGACUCUAGAAAACAUG
PUM1 PUF domain R7-RRL
  binding signal: 6.01 log2 enrichment (interaction score)

## GGCUAGAACUAGUGGAUCCCCCGGCGCCCGGCGGCUCGAGCCCGGGUAAGUGUAACUAGUCUGCAUGCCGCCGGGCGCCAUGCCUGCAGGUCGACUCUAGAAAACAUG
PUM1 PUF domain R3-VFD
  binding signal: 2.56 log2 enrichment (interaction score)

## GGCUAGAACUAGUGGAUCCCCCGGCGCCCGGCGGCUCGAGCCCGGGUAAGUGUAAAUGGUCUGCAUGCCGCCGGGCGCCAUGCCUGCAGGUCGACUCUAGAAAACAUG
PUM1 PUF domain R1-RWD
  binding signal: 2.32 log2 enrichment (interaction score)

## GGCUAGAACUAGUGGAUCCCCCGGCGCCCGGCGGCUCGAGCCCGGGUAAGUCUAAAUAGUCUGCAUGCCGCCGGGCGCCAUGCCUGCAGGUCGACUCUAGAAAACAUG
PUM1 PUF domain R7-RRL
  binding signal: 5.23 log2 enrichment (interaction score)

## GGCUAGAACUAGUGGAUCCCCCGGCGCCCGGCGGCUCGAGCCCGGGUAAGUGUCAAUAGUCUGCAUGCCGCCGGGCGCCAUGCCUGCAGGUCGACUCUAGAAAACAUG
PUM1 PUF domain R5-GKR
  binding signal: 6.15 log2 enrichment (interaction score)

## GGCUAGAACUAGUGGAUCCCCCGGCGCCCGGCGGCUCGAGCCCGGGUAAGUGUAUAUAGUCUGCAUGCCGCCGGGCGCCAUGCCUGCAGGUCGACUCUAGAAAACAUG
PUM1 PUF domain R4-MPT
  binding signal: 2.81 log2 enrichment (interaction score)
PUM1 PUF domain R4-GPH
  binding signal: 1.26 log2 enrichment (interaction score)

## GGCUAGAACUAGUGGAUCCCCCGGCGCCCGGCGGCUCGAGCCCGGGUAAGUGUAAAUAGUCUGCAUGCCGCCGGGCGCCAUGCCUGCAGGUCGACUCUAGAAAACAUG
PUM1 PUF domain R4-MPT
  binding signal: 3.73 log2 enrichment (interaction score)
PUM1 PUF domain R5-TRW
  binding signal: 2.78 log2 enrichment (interaction score)
PUM1 PUF domain R8-RWL
  binding signal: 5.06 log2 enrichment (interaction score)
PUM1 PUF domain R3-VRF
  binding signal: 4.4 log2 enrichment (interaction score)
PUM1 PUF domain R4-SLY
  binding signal: 2.48 log2 enrichment (interaction score)
PUM1 PUF domain R5-GKR
  binding signal: 1.48 log2 enrichment (interaction score)
PUM1 PUF domain R8-RWC
  binding signal: 4.9 log2 enrichment (interaction score)
PUM1 PUF domain R8-RFR
  binding signal: 6.72 log2 enrichment (interaction score)
PUM1 PUF domain R3-CRM
  binding signal: 3.01 log2 enrichment (interaction score)
PUM1 PUF domain R4-GPH
  binding signal: 4.16 log2 enrichment (interaction score)
PUM1 PUF domain R3-VFD
  binding signal: 6.45 log2 enrichment (interaction score)
PUM1 PUF domain R6-NYV
  binding signal: 4.01 log2 enrichment (interaction score)

## GGCUAGAACUAGUGGAUCCCCCGGCGCCCGGCGGCUCGAGCCCGGGUAAGUGUAAUUAGUCUGCAUGCCGCCGGGCGCCAUGCCUGCAGGUCGACUCUAGAAAACAUG
PUM1 PUF domain R3-SCQ
  binding signal: 1.65 log2 enrichment (interaction score)
PUM1 PUF domain R3-VFD
  binding signal: 5.14 log2 enrichment (interaction score)
PUM1 PUF domain R3-KPV
  binding signal: 3.62 log2 enrichment (interaction score)
